Results on 61 compounds are retold here after PubChem BioAssay AID1626 (SRMLSC, 2009).

Structures are written as SMILES. About 2,000 (0.91%) of roughly 220,000 compounds were called active. About 2% were inconclusive and are not listed. Cut-off read from the data, not from the text of the source: inconclusive = inhibition above about 80% without an active follow-up result; inactive = below that; test concentration not stated here. The list is a sample of the results. Potency and affinity values are given separately.

The assay can be described thus: M. tuberculosis H37Rv growth inhibitors, H37Rv strain (AID 1626).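 Note: bacteria incubated seven days before Alamar blue readout; 0% = bacteria only wells and 100% = bacteria with antibiotic wells.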 The note with it: hits give high values, concentration not given here.
The inhibition is the drop in the measured response relative to a control, in per cent. As to `Cc1c(C)[n+](=O)c2c(n1[O-])C(Br)CCC2Br` (stereo unspecified), the inhibition was 0.09% (inactive).

`NC(=O)Oc1cccc(OC(N)=O)c1`: the inhibition was -7.05% (inactive). Then `COC(=O)c1cccc(NC(N)=S)c1`, with 2.04% (inactive); and `C#CCOc1ccc(Br)cc1/C=N/O`, with 7.55% (inactive); and `O=C(NCc1cccs1)c1cc(-c2ccncc2)nc2ccc(Br)cc12`, with 71.8% (inactive).

Take `Cc1cc(N)n2ncc(-c3cccc(Br)c3)c2n1`: the inhibition was 22.8% (inactive). Then `O=C(O)CSC1c2ccccc2C(=O)N1c1ccccc1` (stereo unspecified), with -1.63% (inactive). Next, `CC(C)CNC(=O)Cn1c(=O)c2c(ncn2CC(C)C)n(Cc2ccccc2)c1=O`: 7.42% (inactive). Then `Cc1ccc(NC(=S)NNC(=O)c2ccco2)cc1`, with 7.01% (inactive); and `O=C(Nc1ncc(Cc2ccccc2Cl)s1)c1ccc(-c2cccc([N+](=O)[O-])c2)o1`, with -0.67% (inactive); and `O=C(Nc1ncc(Cc2cccc([N+](=O)[O-])c2)s1)c1ccco1`, with 1.37% (inactive). Regarding `COC(=O)c1ccc(OCC(O)CN2C(=O)NC(C)(C)C2=O)cc1` (stereo unspecified), the inhibition was -2.31% (inactive). Next, `CN(C)C(CNC(=O)c1cc(S(=O)(=O)N(C)c2ccccc2)ccc1Cl)c1cccs1` (stereo unspecified): -3.17% (inactive); `Cc1occc1C(=O)N/N=C/C1=C(N2CCOCC2)C(=C\c2ccc(Cl)cc2)/CC1`: -4.7% (inactive). Then `O=C(NCc1cccnc1)c1ccc(COc2ccccc2Br)cc1`, with 12% (inactive). Then `O=C(NCCC(=O)N1CCOCCOCCOCCOCC1)OCc1ccccc1`, with -3.39% (inactive). With `NS(=O)(=O)c1ccc(CNC(=O)c2cc(-c3ccccn3)nc3ccc(Cl)cc23)cc1`, the inhibition was 8.36% (inactive). For the compound `CCOC(=O)N1CCN(C(=O)c2ccc3nc4ccc(Cl)cc4c(=O)n3c2)CC1`, the inhibition was 2.6% (inactive). As for `CCNC(=O)CN1C(=O)NC(Cc2ccccc2)(Cc2ccccc2)C1=O`, the inhibition was -0.94% (inactive). Then `COc1ccc(NC(=O)Nc2ccc(F)cc2F)cc1`, with 10.7% (inactive); and `COc1ccc(CN2C(=O)CS/C2=N/N=C/c2ccccc2)cc1`, with -0.88% (inactive); and `CCNC(=S)N(Cc1c(C)noc1C)c1ccccc1`, with -11.8% (inactive). Then `CCOc1cc(/C=N/NC(=O)CSc2nncn2C)ccc1OCc1cccc(C)c1`, with 5.11% (inactive). Then `COc1cccc(C2C3=C(N=c4s/c(=C\c5ccccc5O)c(=O)n42)c2ccccc2CC3)c1OC` (stereo unspecified), with 5.15% (inactive). In the case of `COc1ccccc1C1C2=C(N=c3s/c(=C/c4cccc(OCC(=O)O)c4)c(=O)n31)c1ccccc1CC2` (stereo unspecified), the inhibition was -4.54% (inactive). Then `COc1cccc(C2C3=C(N=c4s/c(=C\c5ccc(O)cc5)c(=O)n42)c2ccccc2CC3)c1OC` (stereo unspecified), with 6.52% (inactive).

In the case of `COc1ccc(/C=c2/sc3n(c2=O)C(c2ccccc2OC)C2=C(N=3)c3ccccc3CC2)cc1O` (stereo unspecified), the inhibition was 16.2% (inactive). Then `CCOc1ccc(NC(=O)Nc2ccc(Br)cn2)cc1`, with 0.855% (inactive). Next, `CCOC(=O)N1CCN(C(=O)c2ccccc2NC(=O)c2ccc(F)cc2)CC1`: 22.6% (inactive). Next, `COc1ccc(C2/C=C\CN(C(=O)Oc3ccccc3)CC(=O)N2Cc2ccc(F)cc2)cc1` (stereo unspecified): 0.77% (inactive).

As for `CC(NC(=O)Cn1c(NCCO)nc2ccccc21)C1CC2CCC1C2` (stereo unspecified), the inhibition is -0.5% (inactive).

Take `O=C1C(NS(=O)(=O)c2cccs2)=C(N2CCN(c3cccc(Cl)c3)CC2)C(=O)c2ccccc21`: the inhibition was 72.6% (inactive). As for `O=C1C(NS(=O)(=O)c2cccs2)=C(N2CCN(c3ccccc3)CC2)C(=O)c2ccccc21`, the inhibition was 6.53% (inactive).

For the compound `COc1ccccc1N1C(=O)C2CC=CC(C)C2C1=O` (stereo unspecified), the inhibition is -9.33% (inactive). Next, `Cc1sc2nc(CN3CCOCC3)nc(N3CCOCC3)c2c1C`: -5.18% (inactive). Then `Cc1sc2nc(CN3CCOCC3)nc(Cl)c2c1C`, with 1.93% (inactive).

For `COC(=O)C1(C(F)(F)F)N=C2Sc3ccccc3N2C(N2CCOCC2)=N1` (stereo unspecified), the inhibition is -2.56% (inactive). Next, `N#Cc1ccc(-c2ccc(OCC(=O)NCCc3ccccc3)cc2)cc1`: 7.81% (inactive). Then `COc1ccc(CCNC(=O)COc2ccc(-c3ccc(C#N)cc3)cc2)cc1`, with -19.4% (inactive); and `CN(C)c1ccc(NC(=O)N2CCOCC2)cc1`, with -3.81% (inactive). Then `N#Cc1c(NC(=O)CN2C(=O)c3ccccc3C2=O)oc(-c2ccccc2)c1-c1ccccc1`, with -4.11% (inactive); and `Cc1[nH]c2ccccc2c1C(=O)C(=O)NCC1CCCO1` (stereo unspecified), with 7.05% (inactive). For `Cc1ccc(-c2csc(-c3ccncc3)n2)cc1`, the inhibition is -6.57% (inactive).

As to `Brc1ccc(-c2csc(-c3ccncc3)n2)cc1`, the inhibition was 40.3% (inactive).

Regarding `CCCOc1ccc(-c2nc(-c3ccc(N)cc3)cs2)cc1`, the inhibition is 1.99% (inactive). Then `Brc1ccc(-c2csc(Nc3nc(-c4ccc(Br)cc4)cs3)n2)cc1`, with 7.47% (inactive). Then `Cc1nc(N2CCN(c3ccccc3)CC2)[nH]c(=O)c1CCC(C)C`, with 6.58% (inactive); and `Nc1nc(SCC(=O)N2CCCc3ccccc32)n(-c2ccccc2)n1`, with -0.56% (inactive); and `CCC1S/C(=N\S(=O)(=O)c2cccs2)N(C2CCCCC2)C1=O` (stereo unspecified), with -5.04% (inactive). Next, `CC1(C)Cc2c(sc(NC(=O)Cc3ccccc3)c2C#N)CO1`: -0.57% (inactive). On to `O=C(NC1CCCCC1)N(Cc1nc2ccccc2c(=O)[nH]1)C1CCCCC1`, for which the inhibition was 12.6% (inactive). Then `Cc1cccc(Oc2nc(CN3CCOCC3)nc3sc4c(c23)CCCC4)c1`, with 14% (inactive); and `Cc1ccc(Oc2nc(CN3CCOCC3)nc3sc4c(c23)CCC(C)C4)cc1C` (stereo unspecified), with 40.8% (inactive).

For `O=C(Nc1ccc2c3c(cccc13)CC2)c1cccc([N+](=O)[O-])c1`, the inhibition was 2.05% (inactive). Then `CC(Cc1ccccc1)NC(=O)/C=C/c1ccc(Cl)cc1` (stereo unspecified), with -0.45% (inactive); and `COC(=O)[C@H](CC(C)C)NC(=O)NCc1ccc(Cl)cc1`, with -2% (inactive); and `O=C(/C=C/c1ccccc1Cl)NCc1ccccc1`, with -0.07% (inactive).

As for `CCC(CC)NC(=O)/C=C/c1ccccc1Cl`, the inhibition is -14.3% (inactive). Next, `CCOC(=O)Nc1ccc2c(c1)nc(CN1CCOCC1)n2C`: -2.73% (inactive); `Cc1ccc2nc(N(CCCN(C)C)C(=O)c3ccc(S(=O)(=O)N(C)C)cc3)sc2c1`: -7.66% (inactive); `CN(C)CCCN(C(=O)c1ccc2c(c1)CCCC2)c1nc2ccc(F)cc2s1`: 62.6% (inactive).
